Reference: the supplement of paper PMC6555819

Tests used:
Test in all cases: PBM binding z-score (relative to random genomic background probes); higher = stronger binding; sequences stand for … in GC…GCGATTGACAGCGTAGAATGAAGG
[1] = test system: PPARg:RXRa DBDmut IVT, anti-RXR (DBD mutation: RXRa K156A/R161A, NR concentration 270 nM, RXRa partner concentration 90 nM)
Summary of the method: (§1)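 Antibodies against each partner of ligand-free nuclear receptor dimers (one per run) detected binding on custom Agilent 4×180K protein-binding microarrays after 1 h incubation. The double-stranded probes had 34-nt variable regions carrying direct-repeat seeds, single-nucleotide variants, half-site ablations and random human genomic background sequences. Binding z-scores, from regression-normalized fluorescence, use the random background probes as reference.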

[2] = test system: PPARg:RXRa IVT, anti-PPARg (NR concentration 270 nM, RXRa partner concentration 90 nM)
Summary of the method: as §1

[3] = test system: PPARg DBDmut:RXRa IVT, anti-PPARg (DBD mutation: PPARg1 K132A/R137A, NR concentration 270 nM, RXRa partner concentration 90 nM)
Summary of the method: as §1

[4] = test system: PPARg DBDmut IVT, anti-PPARg (DBD mutation: PPARg1 K132A/R137A, NR concentration 270 nM)
Summary of the method: as §1

[5] = test system: PPARg homodimer (NR concentration 180 nM)
Summary of the method: as §1

[6] = test system: PXR:RXRa (NR concentration 270 nM, RXRa partner concentration 90 nM)
Summary of the method: as §1

[7] = test system: PXR homodimer (NR concentration 270 nM)
Summary of the method: as §1

[8] = test system: RARa:RXR (NR concentration 270 nM, RXRa partner concentration 90 nM)
Summary of the method: as §1

[9] = test system: RARa homodimer (NR concentration 270 nM)
Summary of the method: as §1

[10] = test system: RARb:RXRa (NR concentration 270 nM, RXRa partner concentration 90 nM)
Summary of the method: as §1

| Sequence | PBM binding z-score [1] | PBM binding z-score [2] | PBM binding z-score [3] | PBM binding z-score [4] | PBM binding z-score [5] | PBM binding z-score [6] | PBM binding z-score [7] | PBM binding z-score [8] | PBM binding z-score [9] | PBM binding z-score [10] |
| --- | --- | --- | --- | --- | --- | --- | --- | --- | --- | --- |
| AGAATGAAGTTAAGATCAGGGAAACAGAATACAT | -0.915 | -0.265 | 0.14 | 0.809 | -0.657 | -0.19 | 0.0131 | -0.474 | 0.347 | -0.251 |
| ACTTACGGTTCAACGAGGTTATAGCACGCGTATA | 0.149 | 0.712 | 1.36 | 1.61 | 1.64 | 4.06 | 6.85 | 3.55 | 0.973 | 1.59 |
| CAGCCTAGGACAGGGCCAGTATAGGAGGAACGTT | -0.459 | -0.805 | -1.23 | -1.3 | 0.0188 | -0.859 | -0.323 | -0.684 | -0.467 | -0.0437 |
| CTCGAAAGGTCGTGCTAAGGTGAGTATACCAAAC | 0.626 | 2.19 | 0.542 | 0.415 | 2.51 | 3.71 | 0.449 | 5.09 | 0.258 | 4.05 |
| GCTACTAGGTCAACTGATGGTCAGCTAAAGCTCG | 8 | 8.03 | 2.65 | 2.15 | 2.57 | 1.75 | -0.307 | 3.07 | 0.12 | 4.25 |
| TCGAGTAGGGTAGGGGCATTCAGAATGGCGTCGA | 1.02 | 1.33 | -0.123 | 1.32 | 0.484 | 0.566 | 0.395 | 0.405 | 0.0821 | 0.666 |
| GCTAGCAGGCCATTGGGGTCACTCAATGACGGGC | 0.93 | 2.42 | -0.918 | -0.85 | 1.48 | 5.48 | 8.59 | 5.19 | -0.69 | 3.01 |
| CCGACTGGGGCAAGGTTACAATAACGCACAGCCA | 3.2 | 3.29 | -0.578 | -1.14 | 0.441 | 0.333 | -0.113 | 0.945 | 0.189 | 1.38 |
| TATACACGGTCAAAGGCCAGAGTACGAATGTCGA | 0.134 | 2.39 | 1.55 | 1.14 | 1.12 | 0.507 | 0.583 | 1.13 | 0.418 | 2.85 |
| CCAGACAGGTGAGGAGGTAACTCAGCCTCGATTA | 0.968 | 0.86 | -0.637 | -0.654 | 0.632 | 0.016 | 0.482 | 0.341 | 0.613 | 0.524 |
| CAAATTAGGTCACCGGAAGGTCAAAGTCCGCATG | 8.26 | 8.72 | 5.54 | 4.55 | 7.17 | 6.18 | 1.78 | 7.5 | 2.54 | 5.54 |
| TCGAGTAGGTTAGTCGGGGCATTCTGCCAACATA | 2.38 | 1.64 | -0.758 | -0.515 | -0.211 | -0.103 | -0.171 | -0.0333 | -0.547 | 0.287 |
| CCGACTGGGGCAAACGTTACCATACTCAGTACGA | 5.15 | 3.9 | -0.175 | -0.646 | 0.256 | -0.42 | -0.33 | -0.168 | -0.437 | 0.494 |
| AGAATGAGGGTACCAAAGATCAGGGAAACGCTTG | 1.95 | 1.35 | 0.283 | 0.511 | -0.237 | -0.107 | 0.0728 | 0.253 | 0.0319 | 0.552 |
| GATACAGGGTCAAGCCCAGAGTACGCGTATTGAT | 3.47 | 4.08 | 0.821 | -0.0259 | 2.23 | 3.87 | 0.125 | 4.85 | 0.476 | 4.53 |
| CAAACTAGGTCACCAGAAGGTCAAAGTCCGCATG | 8.93 | 9 | 4.64 | 2.7 | 9.04 | 5.96 | 2.47 | 7.6 | 3.53 | 5.18 |
| CAAACTAGGTCAAGAGGACAAAGTCCGCTTCCCG | 8.17 | 8.27 | 2.16 | 2.91 | 1.84 | 1.37 | 0.291 | 2.12 | 0.947 | 4.37 |
| TCTAGTTGGTCAAAGGTCACAAACTCGAAATGCG | 3.16 | 5.98 | 1.2 | 1.06 | 3.78 | 5.56 | 1.54 | 6.79 | 3.07 | 4.77 |
| CTCGAAAGGTCGGTTGAGGTGAGCATACGGATAA | -0.122 | 1.01 | -0.332 | -0.0105 | 0.799 | 2.9 | -0.0982 | 2.5 | 0.0392 | 3.09 |
| TCATATAGGTAAAAGGTGCAAGTCGGTGTGGTAA | 4.71 | 3.76 | 0.923 | 0.831 | 1.63 | 0.954 | 0.487 | 0.733 | 1.23 | 0.917 |
| CGAACTAGGTCATCCCGGACAGTGAATACATTGA | 7.94 | 8.33 | 3.25 | 4.44 | 4.1 | 1.56 | 0.96 | 2.24 | 1.88 | 3.69 |
| TCATATAGGTAAACGGGTGAAAGTCCGTAAGTTA | 4.54 | 4.35 | 1.22 | 1.51 | 0.689 | 0.621 | 0.241 | 0.612 | 0.587 | 0.567 |

| Sequence | PBM binding z-score [1] | PBM binding z-score [2] | PBM binding z-score [3] | PBM binding z-score [4] | PBM binding z-score [5] | PBM binding z-score [6] | PBM binding z-score [7] | PBM binding z-score [8] | PBM binding z-score [9] | PBM binding z-score [10] |
| --- | --- | --- | --- | --- | --- | --- | --- | --- | --- | --- |
| GCTATTATTTGAAAGGGCAACCGAATGATTCTCG | 0.681 | 0.479 | 0.791 | 0.619 | 1.8 | 0.697 | 1.02 | 1.07 | 2.43 | 2.09 |
| TCATATAGGTAATACAGGTGATAGTCGGCATCTA | 4.04 | 3.01 | 1.19 | 2.05 | 1.08 | 0.592 | 0.285 | 0.723 | 1.73 | 0.484 |
| GCTTACTGGTCAAAGGTTATAGCATGAATAGAAT | 1.14 | 3.37 | 1.09 | 1.11 | 0.856 | 3.18 | 0.438 | 4.53 | 0.553 | 2.54 |
| GCTAGTAGATCAAGGTTAAGAAAGACTAAGCTAA | 1.22 | 0.943 | -0.176 | -0.411 | -0.263 | 0.229 | 0.0369 | 0.542 | 0.169 | 0.561 |
| ATCGAAAAGTCGTGAGGTGAGTATACAGAAAGGC | -0.639 | 0.331 | 0.929 | 1 | 0.473 | 0.0533 | -0.117 | 0.486 | 0.556 | 0.552 |
| CGTCCAAGGTCACAGGTCAGTGAAGAGATGACGG | 4 | 5.24 | 0.709 | 0.624 | 2.75 | 4.99 | 0.786 | 6.06 | 1.32 | 5.63 |
| TAGCCTAGGTCATTCAGGGTCCAGTATAGAAAGC | 1.57 | 2.74 | 0.533 | 0.0908 | 1.38 | 3.27 | 0.324 | 2.84 | -0.0201 | 3.77 |
| CCTACCGGGCCATTCAGAGGTCATTGATCATATG | 0.333 | 1.62 | -0.171 | -0.538 | 2.87 | 5.36 | 2.87 | 5.57 | 0.404 | 3.29 |
| TGTCAAAGTTCAATGGTAACGTAAGTATCCACAC | -0.339 | 3.53 | 0.89 | 1.61 | 2.42 | 3.89 | 2.86 | 2.38 | 1.11 | 4.58 |
| CCAGACAGGTGATAGGTAACTCAGTCTGGTACGC | 0.575 | 0.559 | -0.871 | 0.0703 | 0.624 | -0.293 | -0.225 | 0.152 | 0.246 | 0.0928 |
| GCTTATAGATCAAGGTTAAGAAAGACTAAGCTAA | 0.775 | 0.678 | 0.643 | 0.713 | 0.58 | 0.457 | -0.0715 | 0.879 | 0.134 | 0.997 |
| GCTTACGGGCCAAAGGTTATAGCATGAATAGAAT | 1.06 | 3.69 | -0.252 | 0.373 | 0.626 | 2.27 | 0.0168 | 3.13 | 0.0801 | 1.81 |
| GCTGCTAGGTCAGCTTGGTCAGCTAACGGGTACG | 3.14 | 2.46 | -1.08 | -1.08 | 0.887 | 0.168 | -0.979 | 0.718 | -0.683 | 3.29 |
| ACAGACAGGTGATGAAGGTAACTCACGCTATCAT | 0.262 | 0.375 | 0.0319 | -0.0294 | 0.0571 | 0.00932 | 0.106 | 0.165 | 0.142 | 0.289 |
| GATACATGGTCAGCTAGAGGCCAGAGTATGGAAA | -0.61 | 0.0448 | -1.36 | -0.885 | -0.578 | -0.344 | -0.0734 | -0.157 | -0.619 | 0.819 |
| TCTATTAGTTGATTAGGGAAACCGAAACAGCGGA | 2.16 | 0.295 | 0.834 | 0.978 | 1.03 | 0.624 | 1.07 | 0.778 | 1.68 | 0.394 |
| CCTACTGGGTCATCAGGTCATTGATATCAACGTT | 6.76 | 7.36 | 1.4 | 0.93 | 3.28 | 3.76 | 0.934 | 4.74 | 1.85 | 3.9 |
| GCTAGCAGGCCATTTGGGTCACTCATTGACGGGC | 1.91 | 1.84 | -1.26 | -0.505 | -0.295 | 0.252 | -0.137 | 0.652 | -0.74 | 1.26 |
| TCATATAGGTAAATGCTAGCTGAAAGTCCGATCT | 3.73 | 1.89 | 0.625 | 1.15 | 0.314 | 0.592 | 0.27 | 0.762 | 0.642 | 0.242 |
| ATCGAAAGGTCGAAGGTGAGTAAACCCACCCGAA | 0.0227 | 2.17 | 0.972 | 0.487 | 1.89 | 3.11 | 0.0457 | 4.5 | 0.979 | 3.88 |
| CCTTACGGGTCAAGGCTATAGCACGGGTGGTACG | 1.68 | 3.1 | -0.373 | -0.381 | 1.08 | 2.58 | -0.208 | 3.68 | 0.855 | 3.98 |
| ATACCAAGGTGATCGTGAGGGCGTTGATACTAAC | 0.642 | 0.871 | 0.129 | 1.25 | 0.383 | 1.29 | 0.775 | 0.85 | 0.505 | 0.796 |
